Test results published in PubChem BioAssay (NCI).
Compounds without any hit were thinned out: in the full panel of roughly 83,000, 20% have a hit.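 Assay: single dose, 48 h. Readout: percent growth (0 = no net growth; negative = cell death). Active: <10.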 Values without a mark were called inactive. Calls of active or inactive are those of the source.

Key:
Assay in all cases: NCI-60 one-dose screen, 48 h (100 = growth as untreated, 0 = no growth, -100 = all killed)
SR leukemia = settings: 10 µM
RPMI-8226 leukemia = settings: 10 µM
OVCAR-8 ovarian = settings: 10 µM
OVCAR-5 ovarian = settings: 10 µM
OVCAR-4 ovarian = settings: 10 µM
SK-OV-3 ovarian = settings: 10 µM
IGROV1 ovarian = settings: 10 µM
OVCAR-3 ovarian = settings: 10 µM
HS 578T breast = settings: 10 µM
NCI/ADR-RES ovarian = settings: 10 µM
T-47D breast = settings: 10 µM
BT-549 breast = settings: 10 µM
MDA-MB-435 melanoma = settings: 10 µM
SW-620 colon = settings: 10 µM
MCF7 breast = settings: 10 µM unless noted
HCT-116 colon = settings: 10 µM
HCC-2998 colon = settings: 10 µM
KM12 colon = settings: 10 µM

| Compound | growth (SR leukemia) | growth (RPMI-8226 leukemia) | growth (OVCAR-8 ovarian) | growth (OVCAR-5 ovarian) | growth (OVCAR-4 ovarian) | growth (SK-OV-3 ovarian) | growth (IGROV1 ovarian) | growth (OVCAR-3 ovarian) | growth (HS 578T breast) | growth (NCI/ADR-RES ovarian) | growth (T-47D breast) | growth (BT-549 breast) | growth (MDA-MB-435 melanoma) | growth (SW-620 colon) | growth (MCF7 breast) | growth (HCT-116 colon) | growth (HCC-2998 colon) | growth (KM12 colon) |
| --- | --- | --- | --- | --- | --- | --- | --- | --- | --- | --- | --- | --- | --- | --- | --- | --- | --- | --- |
| COc1ccc(OC)c(/C=C2\CCc3ccccc3C2=O)c1 | 31.6% | 35.7% | 65.4% | 72.9% | 70.9% | 53% | 50.9% | 9.47% (active) | 45.4% | 17.8% | 56.3% | 44.3% | -37.9% (active) | 17.4% | 12.1% | 19.3% | 73.9% | 22.8% |
| CC1OC(Oc2c(-c3ccc(O)c(O)c3)oc3cc(O)cc(O)c3c2=O)C(O)C(O)C1O (centres undefined) | 106% | 105% | 106% | 108% | 105% | 108% | 107% | 103% | 105% | 111% | 105% | 109% | 111% | 99.8% | 101% | 105% | 110% | 102% |
| Oc1ccccc1-c1nnco1 | 90.4% | 86.8% | 98.9% | 107% | 83.1% | 91.1% | 86.3% | 101% | 45.1% | 93.1% | 82% | 77.5% | 91.5% | 98.3% | 102% | 106% | 104% | 100% |
| CCN(CC)c1ccc2nc3ccc(=[N+](CC)CC)cc-3oc2c1 | 22.5% | 6.38% (active) | -9.58% (active) | -30.1% (active) | -88.7% (active) | -9.43% (active) | -31.8% (active) | -7.91% (active) | 58.1% | 90.3% | -2.86% (active) | 48% | -14.7% (active) | 6.33% (active) | -34.9% (active) | -40.7% (active) | 40.3% | 4.22% (active) |
| C#CCSc1nnnn1-c1ccc(Br)c(C)c1 | 74.4% | 62.1% | 82.5% | 90% | 80.8% | 105% | -28.7% (active) | 106% | 78.2% | 84.6% | 87.6% | 103% | 95.8% | 99.9% | 82.4% | 88% | 121% | 102% |
| OCC(O)C(O)C(O)C(O)/C=N/O (centres undefined) | 102% | 94.9% | 97.6% | 109% | 104% | 87.2% | 107% | 113% | 103% | 103% | 87.4% | 91.5% | 108% | 99.6% | 96.3% | 91.3% | 102% | 101% |
| O=C(O)c1cc([N+](=O)[O-])ccc1Cl | 88.4% | 88.8% | 96.1% | 104% | 107% | 106% | 117% | 115% | 119% | 103% | 99.6% | 97.1% | 107% | 98.5% | 88% | 102% | 97% | 95% |
| COc1cc([C@@H]2c3cc4c(cc3[C@H](O)[C@H]3COC(=O)[C@H]23)OCO4)cc(OC)c1OC | -1.68% (active) | 29.7% | 12.9% | 40% | 26.9% | 24.4% | 31.6% | -42.8% (active) | 26.9% | 4.7% (active) | 65.5% | 7.33% (active) | -30.3% (active) | 24.5% | 5.76% (active) | 2.8% (active) | -4.87% (active) | -4.78% (active) |
| CSC(=N\N=C\c1ccc(N(C)C)cc1)/N=C/N(C)C | 99% | 92.3% | 102% | 95.5% | 107% | 106% | 105% | 112% | 90.1% | 119% | 94.9% | 113% | 102% | 83.8% | 97% | 102% | 108% | 110% |
| CC(=O)N(C)c1ccc([N+](=O)[O-])cc1 | 105% | 120% | 99.6% | 91.8% | 119% | 106% | 117% | 118% | 120% | 106% | 94.7% | 97.4% | 113% | 107% | 95.6% | 102% | 94.8% | 114% |
| COc1ccc(Oc2c(I)cc(CC(NC(C)=O)C(=O)O)cc2I)cc1 (centres undefined) | 83.1% | 74.3% | 83.2% | 91.7% | 89.4% | 105% | 106% | 99% | 95.7% | 62.4% | 74% | 65.1% | 85.1% | 104% | 89.2% | 79.6% | 88% | 113% |
| O=C(O)C(c1ccccc1)C(O)c1ccccc1 (centres undefined) | 94.6% | 101% | 99.4% | 103% | 120% | 99.9% | 101% | 116% | 100% | 107% | 94.4% | 110% | 105% | 106% | 95.3% | 105% | 97.9% | 108% |
| O=[N+]([O-])c1ccc(/C=C/C=C/c2ccccc2)c(Cl)c1 | 95.2% | 87.6% | 98.8% | 102% | 82.5% | 98.8% | 88% | 105% | 87.7% | 108% | 74.3% | 102% | 99.5% | 98.1% | 74.2% | 76.6% | 97.3% | 94.5% |
| CCOc1ccc(/C=C/C(=O)c2ccccc2)cc1 | 40.6% | 9.27% (active) | 95.6% | 106% | 102% | 103% | 74.8% | 93.7% | 120% | 105% | 88.8% | 102% | 89.2% | 96.4% | 70.5% | 83.7% | 92.5% | 80.2% |
| COC(=O)Nc1nc2ccc(C(=O)c3cccs3)cc2[nH]1 | -4.93% (active) | 28.7% | 13.1% | 42.4% | 36.3% | 13.3% | 39.1% | -7.19% (active) | 20.9% | -20.4% (active) | 91.1% | 26.3% | -47.6% (active) | 24.8% | 14.6% | 11.7% | 12.1% | 7.54% (active) |
| CNc1nc(NC)c2cn[nH]c2n1 | 96.7% | 99.2% | 111% | 106% | 108% | 97.2% | 109% | 114% | 101% | 108% | 101% | 103% | 111% | 106% | 97.3% | 99.4% | 100% | 105% |
| C/C(=C\c1cc(Cl)ccc1OCC(=O)O)[N+](=O)[O-] | 113% | 81.5% | 100% | 106% | 111% | 97.7% | 112% | 109% | 93.5% | 102% | 85.9% | 117% | 105% | 114% | 90.4% | 109% | 111% | 105% |
| N#Cc1c(N)sc(=S)c2c1CCCC2 | 93.6% | 95.1% | 103% | 108% | 102% | 103% | 116% | 113% | 104% | 104% | 95.7% | 98.5% | 109% | 112% | 93.3% | 104% | 106% | 110% |
